# Reference: PubChem BioAssay AID651718 (The Scripps Research Institute Molecular Screening Center, 2012)
# Screen size: about 360,000 compounds; about 2,700 (0.75%) were called active. This excerpt belongs to a sample that is enriched for actives. Values without a mark were called inactive. Rule as the data show it: active = inhibition above about 4.5%; inactive = the rest.
# Test system: Methionine sulfoxide reductase A (Bos taurus)
# Assay: inhibition of methionine sulfoxide reductase A – biochemical, absorbance, bovine, HTS, primary screen (AID 651718);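 also: 0% = vehicle wells with enzyme and 100% = reference inhibitor wells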
# Details: purified bovine MsrA, absorbance read-out; at 15.5 µM; hits give high values
row,Compound,inhibition
1,S=c1[nH]nc(-c2ccccc2)n1/N=C/c1c[nH]c2ccccc12,5.73% (active)
2,Cc1ccc(S(=O)(=O)N(C)c2ccc(OCC(=O)OCC(=O)N(CC#N)c3ccccc3)cc2)cc1,0.73%
3,COc1ccc(/C=C(\NC(=O)c2ccccc2)C(=O)NCCN2CCOCC2)cc1OC,2.05%
4,CCCN1C(=O)c2[nH]nc(-c3ccccc3)c2C1c1ccccc1 (stereo not given),0.64%
5,NC(=O)c1ncn([C@@H]2O[C@H](C(=O)O)[C@@H](O)[C@H]2O)n1,0.08%
6,CC(=O)N1N=C(c2ccccc2)OC1c1cccnc1 (stereo not given),0.4%
7,Cc1ccc(C(=O)N/C(=C/C=C/c2ccccc2)C(=O)NCc2ccco2)cc1,3.44%
8,O=Cc1cn(-c2ccccc2)nc1-c1ccccn1,9.1% (active)
9,CC1(C(=O)N/N=C/c2cc3c(cc2Br)OCO3)CC1(Br)Br (stereo not given),2.89%
10,C/C(=N\Nc1ccc(S(N)(=O)=O)cc1[N+](=O)[O-])c1cccs1,4.74% (active)
11,CCOC(=O)/C(C#N)=C\c1c(C)cc(C)c(COC(C)=O)c1C,0.74%
12,COc1cccc(CNC(=O)[C@H]2CCCN2C(=O)[C@H]2CCCN2C(=O)c2cc(F)cc(F)c2)c1,0.79%
13,C#CCN([C@@H](C)C(=O)OCC)S(=O)(=O)c1ccc(Br)cc1F,-0.88%
14,COc1ccccc1CC(=O)Nc1ccc(S(=O)(=O)N2CCCC2)cc1,-0.82%
15,CC(=NNC(=O)c1ccncc1)c1ccc(Cl)c(Cl)c1,-0.76%
16,COc1ccc(C)cc1NC(=O)CNCc1cccs1,1.1%
17,CC(N=Cc1nc(-c2ccccc2)oc1O)c1ccccc1 (stereo not given),5.77% (active)
18,Cc1ccc(C(=O)N/C(=C\c2cn(C)c3ccccc23)C(=O)N2CCN(C)CC2)cc1,3.12%
19,CC(C=Cc1ccccc1)=NNS(=O)(=O)c1ccc([N+](=O)[O-])cc1,0.99%
20,CNS(=O)(=O)c1ccc(NC(=O)C2CC(=O)N(c3ccc(Cl)cc3)C2)cc1 (stereo not given),1.4%
21,Cc1nc2ccccn2c(=O)c1NC(=O)c1ccc(Br)o1,2.43%
22,O=c1c(F)cn(C2CCCO2)c(=O)n1Cc1ccccc1Cl (stereo not given),0.2%

row,Compound,inhibition
1,CC(C)Cc1oc(C(=O)O)cc1CN,-1.34%
2,COc1ccc(S(=O)(=O)c2c[nH]c(=S)[nH]c2=O)cc1Cl,5.55% (active)
3,CCOc1ccc2[nH]c(C(=O)N/N=C/c3cccc(OC)c3OC)cc2c1,5.19% (active)
4,O=C(NCC(c1ccco1)N1CCc2ccccc21)c1cccc(F)c1 (stereo not given),-0.1%
5,COc1ccccc1Oc1ccc(N/C=C2/CCCC2=O)cc1,1.18%
6,COc1ccc(/C=N/Nc2ncnc3sc4c(c23)CCCC4)cc1O,4.5%
7,CC(C)=C1SC(N2CCN(c3ccc(C)c(Cl)c3)CC2)=NC1=O,-1.4%
8,COc1ccccc1-c1n[nH]nc1C1=CC(=O)CC(C)(C)C1,2.39%
9,CN1CCCCC(NC(=O)C(C)(C)C)C1=O (stereo not given),0%
10,Cc1nc2nc(SCC(=O)Nc3cccc(F)c3)[nH]c2cc1Br,-0.88%
11,O=C(CNC(=O)C(c1ccccc1)c1ccccc1)N/N=C\c1ccc2c(c1)OCO2,1.12%
12,Cc1[nH]nc2c1C(c1ccc(Br)cc1)NC2=O (stereo not given),0.64%
13,CSc1nc2c(c(=O)[nH]1)C(c1cccc(Cl)c1Cl)CC(=O)N2 (stereo not given),-1.13%
14,COc1cc2cc(C(=O)N/N=C/c3cccc(OC)c3OC)[nH]c2cc1OC,5.39% (active)
15,CC(=O)Nc1ccc(S(=O)(=O)Oc2ccc(/C=N/N=C3/NC(=O)C(CC(=O)O)S3)cc2)cc1 (stereo not given),5.33% (active)
16,CCC(=O)Nc1c(S(=O)(=O)c2ccccc2)c2nc3ccccc3nc2n1Cc1ccccc1,2.69%
17,COc1cccc(-c2nn(C)c3sc(C(=O)N4CCN(c5ccccc5)CC4)cc23)c1,4.59% (active)
18,CCCCN(C(=O)COc1ccc(NC(C)=O)cc1)C1CCS(=O)(=O)C1 (stereo not given),-0.22%
19,NC(=O)C1(Nc2ccc([N+](=O)[O-])cc2)CCCC1,1.4%
20,COCCN(C(=O)C(C)C)c1nnc(-c2ccc(C(C)(C)C)cc2)s1,-0.05%
21,O=C(COC(=O)CCC(=O)c1cccs1)NCc1ccco1,-1.07%
22,CC(=O)C(C)n1cnc2scc(-c3ccc(C)cc3)c2c1=O (stereo not given),0.23%

row,Compound,inhibition
1,CC(=O)c1ccc(S(=O)(=O)NCC2CCN(C(=O)C(=O)c3cccs3)CC2)cc1,0.56%
2,Cc1ccc(S(=O)(=O)N(C)c2ccc(OCC(=O)NC3=NCCS3)cc2)cc1,-0.97%
3,CCC(Cc1ccccc1)NS(=O)(=O)c1ccc2c(c1)NC(=O)CS2 (stereo not given),-0.21%
4,OC(c1ccccc1)(c1ccccc1)C1CCN(CCCOc2ccc(-c3ccsc3)cc2)CC1,0.25%
5,COCCCNC(=O)C[C@H]1C[C@@]2(C(=O)OC)C(=C[C@H](C(C)(C)C)O[C@@H]2C)N(Cc2ccc3c(c2)OCO3)C1=O,-0.56%
6,CCc1nnc(NC(=O)c2ccco2)s1,2.11%
7,CC1=C(N2CCN(c3ncccn3)CC2)CCC1=O,0%
8,CCN(C(=O)CSc1nnc(-c2ccncc2)o1)c1ccccc1,-1.04%
9,Cc1ccc(NC(=O)N2c3ccccc3SC2c2ccco2)c(C)c1 (stereo not given),-0.74%
10,COC(=O)[C@]1(Cc2ccccc2)NC=C(C(=O)c2ccccc2)[C@@H]1c1cccc(OC)c1,1.03%
11,O=C(CNC(=O)C1COc2ccccc2O1)N/N=C/c1cc(Br)c(O)c(Br)c1 (stereo not given),4.96% (active)
12,CN(c1ccccc1)S(=O)(=O)c1ccc2[nH]c(=O)[nH]c2c1,14.1% (active)
13,CC1CC(=NNC(=O)C2COc3ccccc3O2)CC(C)(C)C1 (stereo not given),-0.12%
14,COc1ccc(SSc2ccc(OC)cc2C(=O)O)c(C(=O)O)c1,3.29%
15,COCC1CCN(C(=O)C2CCC(=O)N(CC3CCCCC3)C2)CC1 (stereo not given),-0.21%
16,C[C@H](O)[C@@H]1C(=O)N2CCc3c([nH]c4c(-c5ccc6c(c5)OCO6)cccc34)[C@@H]2C[C@@H]1N(C)C(=O)c1ccco1,-0.82%
17,CC(/C=N/NC(=O)c1ccncc1)=C\c1ccco1,4.8% (active)
18,COC(=O)Cc1nnn2c1[C@H](C)[C@@H](OC)c1cc(Br)ccc1-2,0.56%
19,Cc1ccccc1C(=O)N[C@H](C(=O)N1CCC[C@H]1C(=O)NCc1ccccc1)C(C)C,0.08%
20,O=C(N/C(=C\c1ccc([N+](=O)[O-])cc1)C(=O)N1CCOCC1)c1cccc(Br)c1,2.94%
21,COCc1cc(N2CCN(C(=O)OC(C)(C)C)C[C@@H]2C)ccc1N1CCN(Cc2ccccc2)[C@H](C)C1,-0.33%
22,COc1ccc(S(=O)(=O)N2CCCCCC2)cc1NC(=O)Cc1ccc(OC)c(OC)c1,-0.53%

row,Compound,inhibition
1,CCCCc1cc(=O)oc2cc(C)cc(OCc3nn[nH]n3)c12,2.46%
2,CC(Nc1ccc([N+](=O)[O-])cc1[N+](=O)[O-])c1ccccc1 (stereo not given),35.6% (active)
3,Cc1noc(C)c1NC(=O)Nc1ccc2c(c1)C(=O)N([C@H](C)CO)C[C@H](C)[C@H](CN(C)Cc1ccncc1)OCCCC[C@@H](C)O2,-0.23%
4,COC(=O)c1ccc(OC(=O)c2cnccn2)cc1,0.63%
5,COc1ccc(C2=CN(Cc3ccccc3)C(c3ccc(OC)cc3)CC2=O)cc1 (stereo not given),-0.65%
6,O=C(N/N=C/c1ccc2c(c1)OCO2)c1ccc(Cn2cc([N+](=O)[O-])cn2)o1,6.14% (active)
7,Oc1cccc(CCc2ccccn2)c1,-1%
8,O=C(N/N=C/c1ccco1)c1ccc(C(=O)N/N=C/c2ccco2)o1,10% (active)
9,CC(Oc1ccccc1[N+](=O)[O-])C(=O)N/N=C/c1ccoc1 (stereo not given),1.1%
10,O=C1N/C(=N\N=C\c2ccco2)SC1Cc1ccc(F)cc1 (stereo not given),2.66%
11,COc1cccc(CC(=O)N2CCN(C(=O)C(=O)c3cccc(C(F)(F)F)c3)CC2)c1,-0.48%
12,CN1CCN(CCC(=O)N/N=C/C=C2\N(C)c3ccccc3C2(C)C)CC1,4.78% (active)
13,CC1(C(=O)NCc2ccccc2)CN(S(C)(=O)=O)CC(=O)N1CC(F)(F)F (stereo not given),-0.74%
14,COC(=O)[C@H](CC(C)C)NS(=O)(=O)c1c(F)cccc1F,1.4%
15,Cc1cc(C(=O)N/N=C/c2ccc(N3CCOCC3)cc2)c(C)o1,5.02% (active)
16,CCCCn1c(N)c(N(CCOC)C(=O)COc2c(C)cccc2C)c(=O)[nH]c1=O,0.79%
17,O=C(COc1cc(Cl)c(Cl)cc1Cl)NCCc1ccccn1,-0.1%
18,COC(=O)Cc1nnn2c1[C@H](C)[C@H](c1ccccc1Br)OCC2,0.32%
19,CCCCC(=O)Nc1ccccc1N1CCN(c2ccc(F)cc2)CC1,-1.12%
